Molecules are shown by their SMILES. Compounds without any hit were thinned out: in the full panel of roughly 83,000, 20% have a hit.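 Compound tested at a single concentration for 48 hours in 96-well plates; a percent growth value below 10 was scored as active.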 A number with no mark means an inactive call. Active and inactive are the calls of the source.

Some test systems named below: NCI-H23 lung; NCI-H226 lung; NCI-H322M lung; HOP-62 NSCLC; NCI-H460 lung; HOP-92 NSCLC; NCI-H522 lung; A549/ATCC NSCLC; 786-0 renal; COLO 205 colon; DU-145 prostate; K-562 leukemia; MALME-3M melanoma; MDA-MB-231 breast; RXF 393 renal; SF-268 CNS; SF-295 CNS; SF-539 CNS; UACC-257 melanoma; M14 melanoma.
Holding throughout (assay): NCI-60 one-dose screen, 48 h (100 = growth as untreated, 0 = no growth, -100 = all killed)
Common to all, as to conditions: 10 µM unless noted

With `Nc1n[nH]c2cccc(C#Cc3cccc(C(=O)Nc4cc(C(F)(F)F)cc(C(F)(F)F)c4)c3)c12`, the growth is 73.8% in the assay with NCI-H23 lung; 42.7% with NCI-H226 lung; 96.7% in the assay with NCI-H322M lung; 93.8% with HOP-62 NSCLC; 76.5% in the assay on NCI-H460 lung; 36.9% in the assay on HOP-92 NSCLC. The growth in the assay on NCI-H522 lung is 35.1%; with A549/ATCC NSCLC, 80.4%; with 786-0 renal, 103%; with COLO 205 colon, 81%; in the assay on DU-145 prostate, 91.5%; in the assay with K-562 leukemia, 4.87% (active). The growth in the assay on MALME-3M melanoma is 53.4%; in the assay on MDA-MB-231 breast, 51.9%; with RXF 393 renal, 50.5%; in the assay on SF-268 CNS, 68.8%; with SF-295 CNS it was 77.9%; in the assay with SF-539 CNS, 53.3%. For the same compound, the growth in the assay with UACC-257 melanoma is 71.6%; in the assay on M14 melanoma it was 34.1%.

For the compound `COCCOc1cc2ncnc(N3CCN(c4cc(S(C)(=O)=O)c(C)cc4Cl)CC3)c2cc1OCCOC`, the growth is 81.9% in the assay with NCI-H23 lung; 81.4% in the assay with NCI-H226 lung; 105% in the assay on NCI-H322M lung; 100% in the assay on HOP-62 NSCLC; 102% in the assay on NCI-H460 lung; 53.3% in the assay with HOP-92 NSCLC. Besides, the growth was 90.6% with NCI-H522 lung; 90.6% in the assay with A549/ATCC NSCLC; 105% in the assay on 786-0 renal; 97.1% in the assay on COLO 205 colon; 96.8% in the assay on DU-145 prostate; 88.9% in the assay on K-562 leukemia. Moreover, the growth in the assay on MALME-3M melanoma was 87%; in the assay on MDA-MB-231 breast it was 96%; with RXF 393 renal it was 99.7%; with SF-268 CNS it was 91.8%; in the assay on SF-295 CNS, 90.5%; in the assay on SF-539 CNS it was 92%. For the same compound, the results for the growth with UACC-257 melanoma and with M14 melanoma were 91.1% and 111%, respectively.

Take `C[C@@H](CO)[C@@H]1CCC=C2CC[C@]3(C)[C@H](CC[C@@H]4[C@@]5(C)CCCNC(C)(C)[C@@H]5CC[C@]43C)[C@H]21`: the growth was 67.9% in the assay on NCI-H23 lung; 94.6% in the assay with NCI-H226 lung; 78.3% in the assay on NCI-H322M lung; 91.1% in the assay on HOP-62 NSCLC; -67.1% (active) in the assay with NCI-H460 lung; 75.7% in the assay on HOP-92 NSCLC. Also, the growth in the assay with NCI-H522 lung was 82.1%; with A549/ATCC NSCLC, 47%; in the assay on 786-0 renal it was 70%; in the assay with COLO 205 colon, -56.8% (active); with DU-145 prostate, 62.4%; in the assay with K-562 leukemia it was -19.9% (active). Besides, the growth with MALME-3M melanoma is 46.6%; with MDA-MB-231 breast it was 59.9%; in the assay on RXF 393 renal, 68%; in the assay on SF-268 CNS, 82.2%; in the assay on SF-295 CNS it was 93.7%; in the assay with SF-539 CNS, 57.8%. Also, the growth with UACC-257 melanoma was 30.4%; in the assay on M14 melanoma, 30.9%.

For the compound `NC(=O)c1cc(I)ccc1NC(=O)/C=C/c1ccccc1`, the growth with NCI-H23 lung is 9.27% (active); with NCI-H226 lung, 56.8%; with NCI-H322M lung, 33.8%; in the assay on HOP-62 NSCLC it was -35.5% (active); with NCI-H460 lung, 1.75% (active); in the assay with HOP-92 NSCLC, 0.535% (active). For the same compound, the growth is -18.7% (active) with NCI-H522 lung; 33.7% in the assay with A549/ATCC NSCLC; 26% with 786-0 renal; 15.3% in the assay with COLO 205 colon; -7.97% (active) in the assay on DU-145 prostate; 1.5% (active) with K-562 leukemia. In addition, the growth in the assay on MALME-3M melanoma was 42.7%; in the assay with MDA-MB-231 breast, 31.6%; with RXF 393 renal, 19.3%; with SF-268 CNS, 29.9%; with SF-295 CNS, -18.4% (active); in the assay with SF-539 CNS, -22% (active). Also, the growth in the assay on UACC-257 melanoma is 69.7%; with M14 melanoma, 19.2%.

As to `CCCCn1c(=O)[nH]c(N)c([C@@H]2c3c([nH]c(=O)n(CCCC)c3=O)Oc3ccc4ccccc4c32)c1=O`, the growth in the assay on NCI-H23 lung was 13%; with NCI-H226 lung, 92%; in the assay on NCI-H322M lung, 74.9%; with HOP-62 NSCLC, 73.6%; in the assay with NCI-H460 lung, 15.4%; in the assay with HOP-92 NSCLC it was 83.3%. Besides, the growth was 59% in the assay with NCI-H522 lung; 94.6% in the assay on A549/ATCC NSCLC; 77.8% in the assay on 786-0 renal; 59.3% with COLO 205 colon; 47.5% with DU-145 prostate; 76.3% in the assay with K-562 leukemia. Also, the growth in the assay with MALME-3M melanoma is 38.5%; with MDA-MB-231 breast, 55.4%; in the assay on RXF 393 renal it was 99.6%; in the assay with SF-268 CNS, 8.16% (active); with SF-295 CNS it was 89.1%; with SF-539 CNS it was 95.8%. Besides, the growth is 93% in the assay with UACC-257 melanoma and 31.1% in the assay on M14 melanoma.

In the case of `CC/C(=C(/c1ccc(Cl)cc1)c1ccc(OCCN2CCCCC2)cc1)c1ccc(OC)cc1`, the growth in the assay with NCI-H23 lung was 50.8%; with NCI-H226 lung it was 81.3%; in the assay on NCI-H322M lung, 81%; with HOP-62 NSCLC, 86.8%; in the assay on NCI-H460 lung, 32%; in the assay with HOP-92 NSCLC, 57%. Also, the growth in the assay on NCI-H522 lung is 65.1%; in the assay on A549/ATCC NSCLC, 56.1%; in the assay with 786-0 renal it was 52%; in the assay with COLO 205 colon it was 40.4%; in the assay on DU-145 prostate, 82.8%; in the assay on K-562 leukemia, 2.95% (active). In addition, the growth in the assay with MALME-3M melanoma was 75.4%; in the assay on MDA-MB-231 breast, 73.3%; in the assay on RXF 393 renal, 47.9%; in the assay on SF-268 CNS it was 86.5%; in the assay on SF-295 CNS, 55.1%; with SF-539 CNS it was 65.5%. For the same compound, the growth in the assay on UACC-257 melanoma is 54.2%; in the assay with M14 melanoma it was 28.2%.

With `C=C1CC[C@@H]2[C@](C)(COC(C)=O)[C@H](OC(C)=O)CC[C@@]2(C)[C@@H]1CC(Nc1ccc(S(=O)(=O)Nc2ncccn2)cc1)C1=CCOC1=O` (stereo not given in full), the growth is 29.6% in the assay with NCI-H23 lung; -16.6% (active) in the assay with NCI-H226 lung; 50.9% in the assay with NCI-H322M lung; 126% in the assay with HOP-62 NSCLC; 18.1% in the assay with NCI-H460 lung; 56.3% in the assay on HOP-92 NSCLC. Further, the growth with NCI-H522 lung is -67.7% (active); with A549/ATCC NSCLC, 44.7%; with 786-0 renal, -10.1% (active); in the assay on COLO 205 colon, -12.1% (active); in the assay with DU-145 prostate, 14.9%; in the assay with K-562 leukemia, 4.6% (active). Also, the growth in the assay on MALME-3M melanoma is -4.93% (active); in the assay with MDA-MB-231 breast it was -1.01% (active); with RXF 393 renal it was -70% (active); in the assay with SF-268 CNS, 18.3%; with SF-295 CNS, 68%; with SF-539 CNS it was -69% (active). Moreover, the figures for the growth with UACC-257 melanoma and in the assay with M14 melanoma were 16.6% and 4.76% (active), respectively.

As to `COc1cc(-c2csc(NC(=O)c3ccc(N4CCOCC4)c(C(F)(F)F)c3)n2)cc(OC)c1OC`, the growth with NCI-H23 lung was 15.7%; in the assay on NCI-H226 lung, 41.6%; in the assay on NCI-H322M lung, 70.3%; in the assay on HOP-62 NSCLC it was 34.2%; in the assay on NCI-H460 lung, 46.2%; with HOP-92 NSCLC, 57.6%. For the same compound, the growth with NCI-H522 lung is 14.3%; in the assay with A549/ATCC NSCLC it was 31.9%; in the assay with 786-0 renal, 37%; in the assay with COLO 205 colon, 18.9%; with DU-145 prostate, 53.4%; in the assay on K-562 leukemia it was 18.9%. Further, the growth is 29.3% with MALME-3M melanoma; 71.4% in the assay with MDA-MB-231 breast; 62% with RXF 393 renal; 40% with SF-268 CNS; 21.9% in the assay on SF-295 CNS; 49.6% in the assay with SF-539 CNS. In addition, the growth in the assay on UACC-257 melanoma is 26.6%; in the assay with M14 melanoma, 12.9%.
